Structures are written as SMILES. In all, about 410,000 compounds went through this assay and about 5,000 (1.2%) were called active. Where a call stands in place of a potency, no number is given. About 13% were inconclusive and are not listed. Calls follow the shape of the dose curve; as a rule, active = well fitted inhibition curve with a large enough effect; inconclusive = small, poorly fitted or top-dose-only effect; inactive = no such curve, though single readings can be large or run the other way. Only a selection was taken, and actives are over-represented in it overall.
Potency is read from the fitted curve at half-maximal effect.

This test can be described thus: qHTS for Inhibitors of TGF-b. Also: nearly all actives have a fitted effect of over 65% in size. The note with it: HepG2 CAGA-GFP TGF-b/SMAD3 reporter, GFP fluorescence, 18 h, TGF-beta stimulated, 500 pg/mL final; series mostly up to 46.1 µM. The essentials: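 GFP signal (ex488/em500-530) from TGF-beta-stimulated HEPG2 CAGA-GFP cells, 500 pg/mL final, 18 h at 37 degrees C in DMEM plus 1% FBS, normalized to unstimulated and DMSO-stimulated controls.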
For the compound `CCCC12CN3CC(CCC)(CN(C1)C3c1c[nH]c3ccc(OC)cc13)C2=O` (centres undefined), the Potency result was “inactive”. The figure for `CCc1ccc(C(CNc2nc(C(F)(F)F)nc3ccccc23)N(C)C)cc1` (centres undefined) is 11.2 µM (active); for `CNc1ccc(-c2nc(-c3ccco3)no2)cc1[N+](=O)[O-]` it is “inactive”. Next, `CC(C)(C)c1ccc(C(=O)C[N+]2(C)CCCc3ccccc32)cc1` (centres undefined): “inactive”; `COc1ccc(-c2onc(C)c2C)cc1S(=O)(=O)NCc1cccs1`: “inactive”. The entry for `COc1ccc(OC)c(NC(=O)/C=C/c2ccc(C)o2)c1` is “inactive”; for `CCOC(=O)CNC(=O)c1cc2c(=O)n3cccc(C)c3nc2s1` it is “inactive”. Regarding `O=C(CN1C(=O)COc2ccc(S(=O)(=O)N3CCOCC3)cc21)N1CCN(c2cccc(Cl)c2)CC1`, the Potency result is “inactive”. Next, `Cc1ccccc1S(=O)(=O)N1[C@@H](c2cccc(Cl)c2)C(C(=O)OC(C)(C)C)=CC[C@H]1c1ccc(Cl)cc1`: “inactive”; `CC(NC(=O)c1cc(Sc2ccc(F)cc2F)nc2ccccc12)c1ccccc1` (centres undefined): “inactive”; `COC(=O)COc1cccc2c(=O)n(CC(=O)NCc3ccccc3)ccc12`: 8.91 µM (active).

In the case of `COc1cc2nc(C#Cc3nc4cc(OC)c(OC)cc4[nH]3)[nH]c2cc1OC`, the Potency result was “inactive”. With `Cc1ccc(-c2nc(S(=O)(=O)c3ccc(C)cc3)c(N3CCCCCC3)o2)cc1`, the Potency entry is “inactive”. Next, `N#Cc1ccc[n+](CC(=O)c2ccc(O)c(O)c2)c1`: “inactive”; `Cc1cccc(CS(=O)(=O)c2ncc(Cl)c(C(=O)Nc3ccc(F)cc3)n2)c1`: 6.31 µM (active). As to `Oc1cccc2cc(-c3ccncc3)cnc12`, the Potency was 3.55 µM (active). The entry for `CCc1cnc2c(c1SCC(=O)N1CCC(C)CC1)c(=O)n(C)c(=O)n2C` is “inactive”. Next, `COC(=O)c1ccc(NC(=O)c2cccc3c2C(=O)N(C2CCCCC2)C3)cc1`: “inactive”; `Cc1ccc(S(=O)(=O)n2nc(-c3ccc(Cl)cc3)nc2NCc2ccccc2)cc1`: “inactive”; `CCOc1cc(C(=O)Nc2nnc3n2CCS3)cc(OCC)c1OCC`: “inactive”. Take `N#Cc1ccccc1Cn1cnc2nc3c(cc2c1=O)CCCC3`: the Potency result was “inactive”.

For the compound `CN(Cc1ccccc1)S(=O)(=O)c1nnc(NC(=O)c2ccccc2F)s1`, the Potency entry is “inactive”. Next, `Cc1cccc(N(C)C(=O)CS(=O)(=O)c2cccc3nsnc23)c1`: “inactive”. As for `Cc1ccc(-c2cnc(C3CC3)o2)cc1S(=O)(=O)Nc1cccc(C)c1C`, the Potency entry is “inactive”. `CN(C)CCNC(=O)c1ccc(Cl)c2cc3ccccc3nc12`: the Potency was 3.55 µM (active).

Regarding `CCOC(=O)c1c(S(=O)(=O)NCC(=O)Nc2ccc(C)cc2)c(C)n(C)c1C`, the Potency entry is “inactive”. Take `O=C(Nc1ccc(Cl)cc1)Nc1nnc(/C=C/c2ccccc2)s1`: the Potency was 7.08 µM (active).

`O=C(c1ccc2c(c1)N(Cc1ccccc1F)C(=O)c1ccccc1S2(=O)=O)N1CCOCC1`: the Potency result was “inactive”. The entry for `O=C(Nc1nc2ccc(F)cc2s1)c1nc(SCc2ccccc2F)ncc1Cl` is “inactive”; for `Oc1ccc(Cl)cc1C1C=C(c2ccc3c(c2)OCO3)NC(c2ccc(F)c(Br)c2)N1` (centres undefined) it is 10 µM (active).

Consider `Cc1cccc(NS(=O)(=O)c2ccc(-c3cnc(C4CC4)o3)cc2)c1`, for which the Potency is 11.2 µM (active). With `O=S(=O)(c1ccc(C2CCCCC2)cc1)N1CCN(c2ccc(Cl)c(Cl)c2)CC1`, the Potency entry is “inactive”. Next, `O=C(NCc1cn2ccsc2n1)Nc1cccc(Cl)c1`: “inactive”; `Cc1cc(C)nc(SC(C)C(=O)N/N=C/c2cccs2)n1` (centres undefined): “inactive”; `Cc1cccc(C)c1NC(=O)N1CC(C)OC(C)C1` (centres undefined): “inactive”. The entry for `COc1cc(Br)cc2cc(S(=O)(=O)c3ccccc3)c(=O)oc12` is “inactive”; for `COc1ccc(-c2nc(=N)sn2-c2ccccc2)cc1` it is “inactive”. Consider `C=CS(=O)c1sc(Cl)c(N2CCOCC2)c1[N+](=O)[O-]` (centres undefined), for which the Potency is 11.2 µM (active). As for `Cc1nnc(NCc2ccccc2)c2c1nnn2Cc1ccc(F)cc1`, the Potency entry was “inactive”. With `Cc1nnc(N2CCCC(C(=O)NCCN(C)C)C2)c2nn(-c3ccccc3)c(C)c12` (centres undefined), the Potency result is “inactive”. The entry for `Cc1ccc2nc(COc3ccccc3NC(=O)Nc3ccc(F)c(Cl)c3)cc(=O)n2c1` is “inactive”; for `COc1cccc(-c2cc(C(=O)Nc3ccc(C)cc3)[nH]n2)c1` it is “inactive”. The entry for `Cc1ccc(S(=O)(=O)c2nnn3c2nc(N2CCN(c4ccccc4F)CC2)c2cc(Cl)ccc23)cc1C` is “inactive”.

On to `O=C(Nc1nnc(SCc2c(Cl)cccc2Cl)s1)c1cccc([N+](=O)[O-])c1`, for which the Potency entry is “inactive”. Next, `CCOc1ccc(NC(=O)C2CCN(S(=O)(=O)c3cc(-c4noc(C)n4)ccc3C)CC2)cc1`: “inactive”; `O=C(NCc1ccc2c(c1)OCO2)C12CC3CC(CC(C3)C1)C2`: “inactive”.

As for `C(=Nc1ccc(/C=C/c2ccnc3ccccc23)cc1)c1cc2c3c(c1)CCCN3CCC2`, the Potency result was “inactive”.

As for `COc1ccc(-c2onc(C)c2C)cc1S(=O)(=O)NCC1CCN(Cc2cccc(F)c2)CC1`, the Potency was 8.91 µM (active). Consider `Cc1nn(-c2ccccc2)c(C)c1/C=N/NC(=O)CSc1nc2ccccc2c(=O)n1-c1ccccc1`, for which the Potency was 3.98 µM (active). The entry for `CCOC(=O)c1cc2c(n(-c3ccc(C)cc3)c1=O)CCCC2=O` is “inactive”.

As to `C[C@H]1CN(c2ccc(Br)cc2)C(=O)[C@@H]1CC(=O)Nc1ccc(Br)cc1`, the Potency result was “inactive”. Next, `Cc1nc(/N=C(\N)NC(=O)NC2CCCCC2)nc2ccccc12`: 12.6 µM (active); `COc1ccc2oc(=O)c(-c3cn4c(n3)sc3cc(OC)ccc34)cc2c1`: “inactive”.

Consider `Nc1c(Cl)cc(-c2csc(N3CCCC3c3nc4cc(Cl)c(Cl)cc4n3CCOCCO)n2)cc1Cl` (centres undefined), for which the Potency result was “inactive”.

As for `O=C(Cc1coc2ccc3ccccc3c12)NCc1cccs1`, the Potency result is “inactive”. `COc1ccc(C2(O)C(=O)Nc3ccccc32)cc1` (centres undefined): the Potency entry was “inactive”. Next, `CCCCOc1ccc(C(=O)N2CC(=O)Nc3ccc(Br)cc3C2c2ccc(F)cc2)cc1` (centres undefined): “inactive”; `O=C(Nc1ccccn1)C1CCN(S(=O)(=O)c2ccccc2)CC1`: “inactive”; `CN(C)C(=O)c1nc2ccc(Cl)cn2c1CNCc1cccc(OC(F)(F)F)c1`: “inactive”. `O=C(Nc1cccc(F)c1)NC1CCCCCCC1`: the Potency result was “inactive”. With `COc1ccc(/C=C/c2ccnc3ccccc23)cc1OC`, the Potency result was “inactive”.

On to `CN1CCN(C2(CNC(=O)COc3ccc(C(C)(C)C)cc3)CCCCC2)CC1`, for which the Potency entry was “inactive”. Next, `Cc1ccc(S(=O)(=O)NCc2nc3nc(C)cc(C)n3n2)cc1`: “inactive”; `Cc1cccc(NC(=O)Cn2c(C(F)(F)F)nc3ccccc32)c1C`: “inactive”; `CCOc1ccc(-c2n[nH]c3c2C(c2ccccc2OC)N(c2ccc(Br)cc2)C3=O)cc1` (centres undefined): “inactive”.

As to `Oc1ccc(CNc2ccccc2O)cc1`, the Potency was 12.6 µM (active). The entry for `CCOc1ccc(NC(=O)c2c(NC(=O)Cc3ccccc3)sc3c2CCC(C)C3)cc1` (centres undefined) is “inactive”; for `C[N+]1(CC(=O)c2cccs2)CCOCC1` it is “inactive”. Next, `CCN(CC)C(=O)C1=C(C)N(Cc2ccc(C(C)(C)C)cc2)C(=O)C(CC(=O)NCc2cccc3ccccc23)C1` (centres undefined): 17.8 µM (active); `COc1ccc(-c2onc(C)c2C)cc1S(=O)(=O)NCCc1ccccc1`: “inactive”; `Cc1ccc(CCNC(=O)c2nnc(Cc3cccc(F)c3)o2)cc1`: “inactive”.

`Oc1c(C(c2ccccn2)N2CCOCC2)ccc2cccnc12` (centres undefined): the Potency was 3.98 µM (active).

Regarding `Cc1ccc(C(=O)Nc2ccc(C(=O)O)cc2)cc1S(=O)(=O)Nc1ccccc1`, the Potency entry is “inactive”. Turning to `Cc1ccc(-n2c3nc(=O)[nH]c(=O)c-3cc3c(Cl)cccc32)cc1`, the Potency entry was “inactive”. Consider `Cc1ccc(N2CCN(S(=O)(=O)c3ccc(F)cc3)CC2)c(C)c1`, for which the Potency entry is “inactive”. For `CCOC(=O)C1=C(c2ccccc2)N=C2SCC(=O)N2C1c1ccc(O)c(OC)c1` (centres undefined), the Potency entry is “inactive”.

As to `CN(C)c1ccc(/C=C/C=C/c2ccnc3ccccc23)cc1`, the Potency result is “inactive”.

Regarding `COc1ccc(S(=O)(=O)c2c(Nc3ccc(C)cc3)sc(C(=O)c3ccc(C)cc3)c2N)cc1`, the Potency entry was “inactive”. As to `SCc1nc2ccc(Cl)cc2[nH]1`, the Potency result was “inactive”. On to `CC(=O)c1cccc(NC(=O)c2nc(-c3ccccc3)n(-c3cccc(C)c3)n2)c1`, for which the Potency result was “inactive”. The entry for `Cn1c(NCc2cccnc2)nc2cc(-c3ccc(F)cc3)sc2c1=O` is “inactive”; for `CCN(CC)c1ccc(/C=C/c2c(C)cnc3ccc(C)cc23)cc1` it is “inactive”; for `CCCOc1ccc(-c2cccc(NS(=O)(=O)c3ccccc3)c2)nn1` it is 10 µM (active).

As to `Cc1cc(=O)n(CC(=O)Nc2cccc([N+](=O)[O-])c2)c(-n2nc(C)cc2C)n1`, the Potency entry was “inactive”. As for `COc1ccc(/C=C/c2ccccn2)cc1OC`, the Potency entry was “inactive”. Next, `CC(C)c1ccc(NC(=O)c2cc(S(=O)(=O)N3CCc4ccccc4C3)ccc2F)cc1`: “inactive”; `CCOC(=O)N1CCN(c2cc(C)c([N+](=O)[O-])cc2F)CC1`: “inactive”. Next, `CC1(C)CC(=O)c2cc(C(=O)NCc3ccccc3)c(=O)[nH]c2C1`: “inactive”. The entry for `O=C(NC1CC(=O)N(c2ccc(F)cc2)C1)C1CCCCC1` (centres undefined) is “inactive”. Regarding `Cc1oc2c(F)c(F)c(F)c(F)c2c1S(=O)(=O)Nc1cccc(C(F)(F)F)c1`, the Potency was 7.08 µM (active). Next, `O=c1cc(CN2CCCCCCC2)c2c(ccc3ccccc32)o1`: “inactive”; `CCOC(=O)c1c(-c2ccccc2)oc2cc(Br)c(O)c(C=O)c12`: “inactive”. Next, `O=C(OCC(=O)N1CCN(C(=O)c2ccco2)CC1)c1cccc(O)c1`: “inactive”. The entry for `Nc1ccc(/C=C/c2ccnc3ccccc23)c([N+](=O)[O-])c1` is “inactive”.

These data come from PubChem BioAssay AID588855 (National Center for Advancing Translational Sciences (NCATS), 2011).
